# Source: PubChem BioAssay AID2551 (National Center for Advancing Translational Sciences (NCATS), 2010)
# Where “and” joins values, the source holds several entries; their conditions need not be identical. Identical values can stand only once. Among all 310,000 compounds or so, about 17,000 (5.5%) were called active. About 11% were inconclusive and are not listed. The call rests on the fitted dose curve; in most records, active means well fitted inhibition curve with a large enough effect; inconclusive means small, poorly fitted or top-dose-only effect, or effect the other way; inactive means no such curve, though single readings can be large or run the other way. The full list was thinned out, with actives kept by preference. Some structures have more than one record in an assay (separate samples or runs), and their calls can disagree.
# Target: Nuclear receptor ROR-gamma (Mus musculus) (UniProt P51450)
# Test: qHTS for inhibitors of ROR gamma transcriptional activity; further: nearly all actives have a fitted effect of over 60% in size
# Conditions: Drosophila S2 Gal4-RORgamma UAS-luciferase reporter, 20 h; series mostly up to 53.6 µM; activity change, negative = inhibition: at the top concentration
# Summary of the method: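 A Gal4/UAS one-hybrid system in insect cells: metallothionein-promoter Gal4–ROR gamma fusion plus Photinus luciferase reporter. Copper sulfate 700 uM final, 20 hr ambient incubation, luminescent detection after 10 min with reagent.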
# On the % scale 0 is the no-effect control and ±100 the full control effect; potency means the concentration at half of the fitted maximal effect.
# Chain of Nuclear receptor ROR-gamma (Mus musculus) (P51450 whole entry, looked up): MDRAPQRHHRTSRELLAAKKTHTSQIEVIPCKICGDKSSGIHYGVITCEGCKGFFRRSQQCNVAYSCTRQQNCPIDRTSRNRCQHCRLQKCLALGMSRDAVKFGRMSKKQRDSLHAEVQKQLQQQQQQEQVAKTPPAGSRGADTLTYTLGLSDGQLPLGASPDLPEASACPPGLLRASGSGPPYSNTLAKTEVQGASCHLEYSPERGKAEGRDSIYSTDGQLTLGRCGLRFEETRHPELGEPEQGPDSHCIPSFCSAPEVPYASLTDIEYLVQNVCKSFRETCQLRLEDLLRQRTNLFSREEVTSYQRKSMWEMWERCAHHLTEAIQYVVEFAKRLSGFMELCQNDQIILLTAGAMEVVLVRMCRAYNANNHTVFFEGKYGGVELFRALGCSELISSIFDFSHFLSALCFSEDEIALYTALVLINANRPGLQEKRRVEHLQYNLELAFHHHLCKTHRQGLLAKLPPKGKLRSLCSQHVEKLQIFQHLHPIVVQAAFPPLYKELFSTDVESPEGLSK
Compound,"activity change, negative = inhibition",Potency
O=C1c2ccccc2NC(c2ccccc2O)N1NS(=O)(=O)c1ccccc1 (stereo not drawn),-4.74% (inactive),
O=c1ccc(-c2ccc(S(=O)(=O)Nc3ccccc3)o2)n[nH]1,-24.5% (inactive),
COc1ccc(C(=O)Nc2ccc(CN3CCOCC3)cc2)cc1,20.3% (inactive),
CCN1CC=C2C(C#N)=C(N)C(C#N)(C#N)[C@H](c3ccoc3)[C@H]2C1,-34.4% (inactive),
COc1ccc2c(-c3ccccc3)cc(SCC(=O)N(C)C3CCS(=O)(=O)C3)nc2c1 (stereo not drawn),,10 µM (active)
COc1ccc(CN2CCCC(N3CCc4ccccc4C3)C2)c(O)c1 (stereo not drawn),6.04% (inactive),
Cc1c(C(=O)N/N=C/c2ccccc2)[nH]c2c([N+](=O)[O-])cccc12,-16.9% (inactive),
CC(=O)Nc1cccc(/C(C)=N/NC(=O)c2ccccc2Cl)c1,32.2% (inactive),
Cc1ccc([N+](=O)[O-])cc1S(=O)(=O)N1CCCN(C)CC1,-22.4% (inactive),
Cc1ccc(S(=O)(=O)NCCC(=O)Nc2ccc(C)c(Cl)c2)cc1C,18.6% (inactive),
Cc1cc(=O)oc2cc(OCC(=O)Nc3nnc(C4CC4)s3)ccc12,-12.9% (inactive),
COc1ccc(/C=C(/NC(=O)c2ccc(C)cc2)c2nc3ccccc3[nH]2)cc1OC,16.7% (inactive),
CCC(C(=O)NC1CCCCC1)N(C(=O)c1snc(C(N)=O)c1N)c1ccc(OC)cc1OC (stereo not drawn),16.7% (inactive),
CC(C)CC(=O)c1c[nH]c(C(=O)NCc2ccccc2)c1,3.37% (inactive),
CCOC(=O)c1cc(S(=O)(=O)NCCc2ccc(OC)c(OC)c2)cn1C,1.39% (inactive),
CCOC(=O)c1ccc(NC(=O)c2nc[nH]c2C(=O)NCc2ccccc2)cc1,,3.55 µM (active)
COc1ccccc1N=Cc1c(O)c2ccccc2oc1=O,-38.7% (inactive),
CCC(=O)N1c2ccc(S(=O)(=O)NCc3ccco3)cc2CC1C (stereo not drawn),5.4% (inactive),
CCc1nnc(NC(=O)c2ccc(S(=O)(=O)NC3CCCCC3)cc2)s1,1.55% (inactive),
C=CC(=O)c1ccc2ccccc2c1,,0.631 µM (active)
Cc1ccc(NC(=O)c2nc[nH]c2C(=O)N[C@@H](CCCCNC(=O)OC(C)(C)C)C(=O)OC(C)(C)C)cc1,,8.91 µM (active)

Compound,"activity change, negative = inhibition",Potency
COc1ccc(NC(=O)CSc2nncc(=O)n2N)cc1OC,-13.1% (inactive),
Cc1ccc(-c2csc(NC(=O)Cc3cccs3)n2)cc1C,5.64% (inactive),
COc1ccc(NS(=O)(=O)c2cc(C(=O)Nc3ccccc3C(=O)O)ccc2C)cc1,25.4% (inactive),
COc1ccc(C)cc1N(CC(=O)NC(C)c1ccccc1)S(C)(=O)=O (stereo not drawn),16.1% (inactive),
CCOC(=O)c1c(NC(=S)NC(=O)c2ccco2)sc2c1CCCC2,,3.16 µM (active)
N#Cc1ccc(CSc2ncccn2)cc1,-36.2% [at 1.91 µM] (inactive),
COCCCNC(=S)NNC(=O)C(O)(c1ccccc1)c1ccccc1,-39.9% (inactive),
COc1ccc(-n2c(-c3ccc(OC)c(OC)c3)n[nH]c2=S)cc1,,11.2 µM (active)
CC1CCCC(C)N1C(=O)CSc1nnnn1C1CCCC1 (stereo not drawn),5% (inactive),
CC(=O)c1ccc(N2CCN(S(=O)(=O)c3ccc4c(c3)CC(=O)N4C)CC2)cc1,25.1% (inactive),
O=C(O)c1[nH]c2ccccc2c1C(c1cccc(O)c1)c1c(C(=O)O)[nH]c2ccccc12,-7.71% (inactive),
CCCc1nc2ccccc2c(=O)n1/N=C/c1ccc(O)c(O)c1,-4.72% (inactive),
COc1ccc(C(=O)NC(C)c2nccs2)cc1OC1CCN(C(C)C)CC1 (stereo not drawn),3.59% (inactive),
CCOC(=O)/C(=N\Nc1ccccc1[N+](=O)[O-])c1csc(Nc2ccccc2)n1,,11.2 µM (active)
COC(=O)c1ccc(NC(=O)CSc2nc(N)c(NC(=O)c3ccc(Br)o3)c(=O)[nH]2)cc1,5.56% (inactive),
O=C(Nc1ccc(Br)cc1)c1cc(S(=O)(=O)Nc2ccccn2)ccc1Cl,-0.848% (inactive),
CCCCC(CC)CNC(=O)CCCCn1c(=O)[nH]c2ccsc2c1=O (stereo not drawn),-18.2% (inactive),
C/C(=N\NC(=O)c1cccnc1)c1ccc(-c2ccccc2)cc1,-0.938% (inactive),
CCN1C(=S)N[C@@H](CCc2ccccc2)[C@H](C(=O)OC)[C@H]1C,,inactive and 2.24 µM (active)
COc1ccc(-n2ncc3c2CC(C)(C)CC3NC(=O)CCc2c(C)nn(C)c2C)cc1 (stereo not drawn),17.1% (inactive),
Cc1ccc(S(=O)(=O)NCCC(=O)Nc2cccc(S(N)(=O)=O)c2)cc1C,-17.4% (inactive),

Compound,"activity change, negative = inhibition",Potency
Cc1cccn2c(=O)c(/C=C(\C#N)C(N)=O)c(N3CCCCCC3)nc12,41.5% (inactive),
CCN1C(=NCc2ccc(OC)cc2)N[C@@H](CCc2ccccc2)[C@H](C(=O)NCc2ccc(OC)cc2)[C@H]1C,4.67% (inactive),
Cc1ccc(N2C(=O)CN=C2Nc2nc(C)cc(C)n2)cc1,-23.8% (inactive),
COc1cc2c(cc1OC)/C(=C/C(=O)c1ccc(NC(C)=O)cc1)NCC2,-26.3% (inactive),
COc1cccc(-n2cc(C(=O)O)c3ccccc3c2=O)c1,-16.1% (inactive),
CN(CC(=O)NCc1ccc(Cl)cc1)S(=O)(=O)c1cccs1,21.2% (inactive),
CC(=O)Nc1ccc(Nc2ncnc3c2nnn3Cc2ccccc2Cl)cc1,-0.255% (inactive),
CCCOc1ccc(Cc2c(O)nc(SC)[nH]c2=O)cc1C,30.8% (inactive),
CC1=CC(C)(C)N(C(=O)CSc2nnc(-c3ccccc3)o2)c2ccc(C)cc21,3.05% (inactive),
NCCCCCC(=O)N/N=C/c1ccc2nccnc2c1,-16.1% (inactive),
COc1ccc(Cn2c(=S)[nH]c3cc(C(=O)NCCCN4CCOCC4)ccc3c2=O)cc1,-17.8% (inactive),
O=C(Cc1cccc2ccccc12)NNC(=O)Nc1ccc(Cl)cc1,18.9% (inactive),
O=C(c1ccc(S(=O)(=O)N2CCCC2)cc1)N1CCN(c2ccccc2F)CC1,5.53% (inactive),
CNS(=O)(=O)c1cccc(C(=O)NC2CCCc3ccccc32)c1 (stereo not drawn),-15.4% (inactive),
CC(NC(=O)COc1ccc(-c2ccccc2)cc1)C1CCCO1 (stereo not drawn),-0.806% (inactive),
COc1ccc(C(=O)Nc2ccccc2C(=O)N/N=C/c2ccc(O)c(OC)c2)cc1,,0.199 µM (active)
Cc1cc(C(=O)N/N=C/c2ccccc2[N+](=O)[O-])c(C)o1,14.4% (inactive),
O=S(=O)(c1cccc(Cn2nnc(-c3ccc(F)cc3)n2)c1)N1CCOCC1,40.7% (inactive),
Cc1cccc(NC(=O)c2nc[nH]c2C(=O)NCC(=O)OCc2ccccc2)c1,,12.6 µM (active)
O=C(COC(=O)c1ccc(Oc2ccccc2)cc1)Nc1nnc(-c2ccccc2)o1,,2.82 µM (active)
CC(CC(=O)N1CCN(c2ccccc2)CC1)S(=O)(=O)c1ccc2c(c1)NC(=O)CS2 (stereo not drawn),26.3% (inactive),
